Most compounds without a hit are left out; they make up all but 3.7% or so of the library.
D3 antag: qHTS of D3 Dopamine Receptor Antagonist: qHTS; D(3) dopamine receptor (Homo sapiens), P35462; D3R cells, DiscoveRx beta-arrestin luminescence, antagonist mode; hits give low values; max response, negative = inhibition, %; hit rate 2.5% among 360,000; AID 652054, 2013; in the data active = max response below about -50%; inconclusive = no clear call, values can overlap the other calls; note: % is set by controls: 0 for no effect and ±100 for the full control effect
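Cells plated overnight at 1500 cells/well, then exposed to library compounds with dopamine controls for 90 minutes at 37 degrees C. DiscoveRx reagent added for 30–60 minutes at room temperature; luminescence read, quantitative HTS format.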
PTHR1 ag: qHTS for PTHR1 Agonists: Primary Screen | hit rate 0.075% among 410,000 | Potency, µM (titrated, usually from 115 µM), without a hit: top-dose activation, actives largely listed as activators | HEK293 GP2 PTHR1 cells, GloSensor cAMP luminescence, 1 h; note: potency is the fitted concentration of half-maximal effect; nearly all actives have a fitted effect of over 55% in size
Target sequence (Q03431 whole entry, looked up): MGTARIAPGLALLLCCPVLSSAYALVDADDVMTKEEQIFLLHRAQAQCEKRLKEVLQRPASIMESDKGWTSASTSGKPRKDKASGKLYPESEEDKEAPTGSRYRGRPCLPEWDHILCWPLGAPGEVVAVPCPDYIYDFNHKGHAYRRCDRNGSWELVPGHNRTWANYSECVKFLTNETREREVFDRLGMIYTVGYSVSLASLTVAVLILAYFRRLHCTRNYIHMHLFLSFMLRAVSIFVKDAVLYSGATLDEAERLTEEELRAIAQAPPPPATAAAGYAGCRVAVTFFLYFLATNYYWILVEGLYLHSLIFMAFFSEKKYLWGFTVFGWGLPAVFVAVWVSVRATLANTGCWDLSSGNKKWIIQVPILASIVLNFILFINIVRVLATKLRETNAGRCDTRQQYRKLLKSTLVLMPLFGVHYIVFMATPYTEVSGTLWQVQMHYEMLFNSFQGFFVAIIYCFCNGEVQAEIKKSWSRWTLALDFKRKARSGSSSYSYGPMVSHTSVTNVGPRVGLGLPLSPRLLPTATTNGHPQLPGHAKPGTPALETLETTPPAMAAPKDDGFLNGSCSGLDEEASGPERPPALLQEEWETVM
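HEK-293-derived GP2 cells expressing PTHR1 and a GloSensor cAMP reporter, 3,000/well, plated overnight, given luciferin plus IBMX (each 0.5 mM as added) for 1 h at 37 °C, then compound for 1 h at 37 °C. Luminescence was read after 15 min at room temperature.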
RGS4 inh: Inhibitors of Regulator of G Protein Signaling (RGS) 4: qHTS | Potency, µM (series often up to 114 µM), for the others: at the highest dose activity change, negative = inhibition, usual class: inhibitors | Transcreener GDP fluorescence polarization, RGS4-accelerated GTP hydrolysis | hit rate 0.039% among 390,000 | AID 504845, 2011; note: potency is the fitted concentration of half-maximal effect; % is set by controls: 0 for no effect and ±100 for the full control effect; nearly all actives have a fitted effect of over 75% in size
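MLSMR compounds (23 nl, pin-transferred) preincubated 10 min at room temperature with a 500nM (2x) first reagent, then RGS4 at 900nM (2x) plus Transcreener GDP mix added; fluorescence polarization (620/688 nm) read before and after 90 min at 30 °C.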
BRCA1 expr up: qHTS Assay to Identify Small Molecule Activators of BRCA1 Expression; hit rate 1.1% among 380,000; Potency, µM (top dose mostly 46.1 µM), inactives show top-dose activation, most hits filed as activators; MCF7-BRCA1-FFLuc reporter, luminescence, 48 h; response scale: scaled: vehicle 0%, 10 µM genistein 100%; AID 624202, 2012; note: potency is the fitted concentration of half-maximal effect; nearly all actives have a fitted effect of over 80% in size
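Reporter cells (MCF7, BRCA1 promoter-firefly luciferase) received library compounds across a concentration series for 48 h. End-point luminescence was measured and concentration-effect curves derived after normalization.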
DRD3 agonist: qHTS of D3 Dopamine Receptor Agonist: qHTS | D(3) dopamine receptor (Homo sapiens), P35462 | D3R DiscoveRx beta-arrestin cells, luminescence, 90 min | max activation, % | hit rate 0.58% among 410,000 | AID 652048, 2013; in the data active = max activation above about 30%; note: 0% is about no effect
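Agonist mode: compounds and dopamine controls were applied to plated cells for 90 min at 37 degrees C after an overnight attachment at 1500 cells/well. Luminescent read-out followed 30 - 60 minutes at room temperature with DiscoveRx detection reagent.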
B2AR arrestin: qHTS assay of beta-arrestin-biased ligands of beta2-adrenergic receptor | AID 492947, 2010 | beta-arrestin recruitment to beta2AR, cell-based reporter | Potency, µM (top dose mostly 46.1 µM), without a hit: top-dose activation, hits mostly activators | hit rate 0.02% among 330,000 | Beta-2 adrenergic receptor (Homo sapiens), P07550;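 note: potency is the fitted concentration of half-maximal effect; 0% = DMSO controls and full agonism = EC100 isoproterenol or metaproterenol; nearly all actives have a fitted effect of over 65% in size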
* hit, by the source's call; i = inactive; ? = inconclusive; . = no result shown; [ ] = another dose, or the depositor's remark. Unless noted, calls come from the whole dose curve; as a rule, active = well fitted curve in the direction sought with a large enough effect; inconclusive = small, poorly fitted or top-dose-only effect, or another doubt; inactive = no such curve, though single readings can be large; an effect the other way counts as inactive or inconclusive.

SMILES	D3 antag	PTHR1 ag	RGS4 inh	BRCA1 expr up	DRD3 agonist	B2AR arrestin
COC(=O)[C@H](CC(C)C)NC(=O)/C=C/[C@H]1O[C@@H](n2cc(C)c(=O)[nH]c2=O)C[C@@H]1O	25	i	.	-2%	1	.
COc1cc(C=C2CN(C)C(=O)C2=O)ccc1O	-13	i	.	6%	-4	.
O=C1NC[C@H](c2ccccc2)N(CCCCC2CCCCC2)C1=O	-58*	-9%	.	9%	-5	.
N/C(=N\OC(=O)c1cccc(F)c1)c1cccc([N+](=O)[O-])c1	2	i	-44%	13µM*	-9	0%
Cc1c(NC(=O)CSc2nnc(-c3cccc(Cl)c3)o2)c(=O)n(-c2ccccc2)n1C	-72*	i	-31%	4%	-6	0%
CC1CCCN(CCC(=O)Nc2ccccc2)C1 (stereo not given)	9	i	-16%	-2%	-25	0%
COc1ccc(-c2nc(-c3ccc(O)cc3O)cs2)cc1OC	47	-5%	-20%	90%	39*	0%
COC(=O)C(C(=O)OC)C1CCCCC1NS(=O)(=O)c1ccc(C)cc1 (stereo not given)	2	-22%	.	.	-2	.
CN1/C(=C\C=C2/SC(=S)NC2=O)C(C)(C)c2ccccc21	-53*	-94%	?	-46%	-8	0%
CCOC(=O)c1nn(C)c(C)c1Cl	-71*	-12%	12%	10%	-30	0%
COc1cc2c(cc1OC)C1CCN3C(=O)CCC3N1CC2 (stereo not given)	2	i	-38%	-19%	0	.
Cc1nc2c(-c3ccccc3)c(C)[nH]n2c(=O)c1Cc1ccc(Br)cc1	.	-31%	-10%	.	-5	.
Cc1cccc(Nc2nc3c(s2)CCCC3)c1	3	-33%	?	10µM*	-9	-1%
O=C(NNC(=S)Nc1ccccc1Cl)c1ccccc1Cl	-4	i	-22%	10µM*	11	0%
COc1ccc(COC(=O)C2=C(C)NC(=O)NC2c2ccc(F)cc2)cc1 (stereo not given)	3	-32%	5%	-61%	5	3%
CCOc1ccc(CN2C(=O)c3ccccc3Sc3ccc(C(=O)N4CCN(C)CC4)cc32)cc1	.	i	8%	?	4	.
Cc1ccc([N+](=O)[O-])c(OCCN2CCCCCC2)c1	-90*	i	13%	8%	-14	-1%
CCc1nc2c(OCC3CCCCC3)cccn2c1N(C)C(=O)c1ccc(OC)cc1	?	-41%	.	0%	-18	.
C#CCN(C[C@@H]1[C@@H](OC(=O)NCC2CCCCC2)[C@@H](OC(=O)NCC2CCCCC2)Cn2c(=O)ccc(=O)n21)S(=O)(=O)c1ccc(C)cc1	-81*	-85%	.	-84%	-7	.
Cc1ccc(/C=N/N2CCN(c3ccccn3)CC2)o1	13	-18%	-42%	10µM*	2	0%
O=C(Oc1ccc(Cl)c2cccnc12)c1cccc([N+](=O)[O-])c1	-72*	i	4%	-61%	-26	-1%
COc1ccc2oc(-c3ccco3)cc(=O)c2c1	-7	-15%	1%[11.4 µM]	6.3µM*	1	13%
CCC(CO)Oc1cc(NCc2ccc(O)cc2)c2ncn(C(C)C)c2c1 (stereo not given)	16	-12%	14%	6%	2	0%
